Assay results from PubChem BioAssay (Tox21).
Inconclusive results are not listed. Calls of active or inactive are those of the source. Unless noted, calls come from the whole dose curve.

Assays:
[1] = Nuclear factor erythroid 2-related factor 2/antioxidant responsive element (Nrf2/ARE) small molecule agonists: qHTS cell viability counter screen in human keratinocytes (AID 1919968; active = well fitted curve in the direction sought with a large enough effect in the repeat runs; an effect the other way counts as inactive or inconclusive; note: nearly all actives have a fitted effect of over 55% in size; note: potency is the fitted concentration of half-maximal effect)
Method in brief: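 Stably transfected HaCaT (KeratinoSens), 1,500/well. Test agents in DMSO were applied for 23 h, 37 C/5% CO2. CellTiter-Fluor was incubated 1 h before the fluorescence read.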

[2] = Nuclear factor erythroid 2-related factor 2/antioxidant responsive element (Nrf2/ARE) small molecule agonists: luciferase reporter gene qHTS assay in human keratinocytes (AID 1919969); note: nearly all actives have a fitted effect of over 35% in size; note: potency is the fitted concentration of half-maximal effect
[3] = p53 small molecule agonists, cell-based qHTS assay with human liver microsomes (AID 1963577)
Method in brief: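 Fluorescence of the beta-lactamase reporter in p53RE-bla cells, detected with LiveBLAzer substrate (2 h, room temperature, dark), served as the read-out after 16 h compound exposure at 37 C with human liver microsomes and NADPH, each 0.5 mg/mL final.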

[4] = p53 small molecule agonists, cell-based qHTS assay with rat liver microsomes (AID 1963578)
Method in brief: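 Cells carrying a p53 response element–beta-lactamase reporter were plated and rested 5 h, then dosed with compound in DMSO plus rat liver microsomes and NADPH, each at 0.5 mg/mL final. After 16 h at 37 C, LiveBLAzer substrate was added for 2 h.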

[5] = p53 small molecule agonists, cell-based qHTS assay with human liver microsomes: qHTS cell viability counter screen (AID 1963579); note: nearly all actives have a fitted effect of over 45% in size; note: potency is the fitted concentration of half-maximal effect
Method in brief: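 Cytotoxicity counter screen: p53RE-bla, 4,000 cells/well; 5 h settle, 37 C/5% CO2; cpd + HLM 0.5 mg/mL + NADPH 0.5 mg/mL (final); 16 h, 37 C; CellTiter-Glo, 30 min RT, luminescence.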

[6] = p53 small molecule agonists, cell-based qHTS assay with rat liver microsomes: qHTS cell viability counter screen (AID 1963580); note: nearly all actives have a fitted effect of over 45% in size
Method in brief: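 Cytotoxicity counter screen: intracellular ATP read by CellTiter-Glo luminescence in the p53 reporter wells. HCT-116 p53RE-bla cells were treated for 16 h at 37 C alongside rat liver microsomes and NADPH, each 0.5 mg/mL final.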

[7] = p53 small molecule agonists, cell-based qHTS assay: qHTS cell viability counter screen (AID 1963581); note: nearly all actives have a fitted effect of over 45% in size; note: potency is the fitted concentration of half-maximal effect
Method in brief: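 qHTS counter screen: 16 h compound exposure at 37 C of p53RE-bla HCT-116 cells (4,000 per well, seeded 5 h prior), cell viability by ATP luminescence.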

[8] = p53 small molecule agonists, cell-based qHTS assay (AID 1963582; active = well fitted activation curve with a large enough effect in the signal ratio in the repeat runs, not every such curve was filed as active; the % refers to the signal ratio)
Method in brief: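 Measured: fluorescence from cleaved LiveBLAzer substrate. System: p53RE-bla cells, 16 h compound treatment at 37 C, 2 h substrate step at room temperature.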

[9] = molecular target: Muscarinic acetylcholine receptor M1 (Homo sapiens) (UniProt P11229); assay: Cholinergic receptor muscarinic 1 (CHRM1) small molecule antagonists, cell-based qHTS assay (AID 1963588); note: nearly all actives have a fitted effect of over 40% in size; note: potency is the fitted concentration of half-maximal effect
Method in brief: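 Compounds were tested at 15 concentrations in three independent runs. Dye-loaded CHRM1-CHO cells were exposed 5 min at room temperature before stimulation by acetylcholine added at 50nM. Intracellular calcium was read kinetically on FDSS for 3 min.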

[10] = molecular target: Muscarinic acetylcholine receptor M1 (Homo sapiens) (UniProt P11229); assay: Cholinergic receptor muscarinic 1 (CHRM1) small molecule agonists, cell-based qHTS assay (AID 1963589); note: nearly all actives have a fitted effect of over 35% in size
Method in brief: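 Kinetic fluorescence (1 s intervals) of calcium-sensitive dye in human M1 CHO cells after compound addition; cells pre-incubated 18 h at 37 C/5% CO2 and dye-loaded 1 h.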

[11] = cAMP Responsive Elements (CRE) small molecule agonists, cell-based qHTS assay (AID 1963590)
Method in brief: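 Test agents in DMSO were incubated 3 h at 37 C/5% CO2 with CRE-bla HEK 293T cells seeded 18 h earlier; LiveBLAzer B/G FRET substrate was added and read after 2 h at room temperature.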

[12] = cAMP Responsive Elements (CRE) small molecule antagonists, cell-based qHTS assay (AID 1963591; active = well fitted inhibition curve with a large enough effect in the signal ratio in the repeat runs, not every such curve was filed as active; the % refers to the signal ratio)
Method in brief: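 Reporter line CRE-bla HEK 293T in dialyzed-FBS DMEM; cells preincubated 18 h, treated 3 h with compound plus NKH477 (0.25 uM final); LiveBLAzer FRET, 2 h RT.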

[13] = molecular target: Beta-2 adrenergic receptor (Homo sapiens) (UniProt P07550); assay: Adrenergic beta2 receptor (ADRB2) small molecule antagonists, cell-based qHTS assay (AID 1963592); note: series mostly up to about 92 µM; nearly all actives have a fitted effect of over 50% in size
Method in brief: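 Assay format: CHO-ADRB2 cells, 18-20hr seeding at 37C/5% CO2, then compound plus 1nM isoproterenol agonist mix for 0.5hr RT. Homogeneous time-resolved fluorescence cAMP detection after 1hr, expressed as 665/615 nm ratio.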

[14] = molecular target: D(2) dopamine receptor (Homo sapiens) (UniProt P14416); assay: Dopamine D2 receptor (DRD2) small molecule agonists, cell-based qHTS assay (AID 1963594); note: nearly all actives have a fitted effect of over 35% in size
Method in brief: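 cAMP accumulation in DRD2-HEK293 cells measured by HTRF after 1 h detection; compounds added 10 min before NKH477 (200nM […]) forskolin-analogue stimulation, 30 min at room temperature, with Ro20-1724 present at 0.1 mM final.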

[15] = molecular target: Gonadotropin-releasing hormone receptor (Homo sapiens) (UniProt P30968); assay: Human gonadotropin-releasing hormone receptor (GnRHR) small molecule agonists, calcium flux assay in GnRHR-HEK293 cells (AID 1920063); note: nearly all actives have a fitted effect of over 35% in size
Method in brief: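 Stable human GnRHR HEK293 line. 18 h plating, then calcium dye for 1 h at 37 C. Agonist-mode compound addition from DMSO stocks; fluorescence monitored 3 min.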

[16] = molecular target: KiSS-1 receptor (Homo sapiens) (UniProt Q969F8); assay: Human kisspeptin (KISS1R) small molecule agonists, calcium flux assay in KISS1R-HEK293 cells (AID 1920064; active = well fitted curve in the direction sought with a large enough effect in the repeat runs; an effect the other way counts as inactive or inconclusive)
Method in brief: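 After overnight (18 h) culture at 37 C/5% CO2, human KISS1R-HEK293 cells received calcium dye for 1 h, then test compound; emission at 540 nm (excitation 480 nm) was tracked for 3 min.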

[17] = G protein-coupled receptor (GPCR) small molecule agonists, calcium flux assay: HEK293 wild type cell line counter screen (AID 1920065)
Method in brief: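 Following 18 h incubation at 37 C/5% CO2, plates got calcium dye for 1 h; compounds, ATP or DMSO were then pinned in and fluorescence followed kinetically (480/540 nm).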

[18] = molecular target: 5-hydroxytryptamine receptor 2A (Homo sapiens) (UniProt P28223); assay: 5-hydroxytryptamine receptor 2A (HTR2A) small molecule antagonists, cell-based qHTS assay (AID 1963586); note: nearly all actives have a fitted effect of over 45% in size
Method in brief: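 CHO cells stably expressing human HTR2A were plated for 18 h at 37 C, then loaded with calcium dye for 1 h. Compounds were preincubated 5 min at room temperature before DOI (4 nM solution) was added. Kinetic fluorescence was read for 3 min.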

[19] = molecular target: 5-hydroxytryptamine receptor 2A (Homo sapiens) (UniProt P28223); assay: 5-hydroxytryptamine receptor 2A (HTR2A) small molecule agonists, cell-based qHTS assay (AID 1963587); note: nearly all actives have a fitted effect of over 30% in size; note: potency is the fitted concentration of half-maximal effect
Method in brief: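 Kinetic calcium-flux fluorescence (2 min, 1 sec intervals) after compound addition in agonist mode. HTR2A-CHO cells were cultured 18 h, then dye-loaded 1 h at 37 C.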

[20] = molecular target: D(2) dopamine receptor (Homo sapiens) (UniProt P14416); assay: Dopamine D2 receptor (DRD2) small molecule antagonists, cell-based qHTS assay (AID 1963595; active = well fitted inhibition curve with a large enough effect in the signal ratio in the repeat runs, with a control signal flat; the % refers to the signal ratio)
Method in brief: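 HTRF cAMP read-out at 665 and 620 nm emission (340 nm excitation). Antagonist mode: compounds were tested against 12 nM quinpirole in DRD2-HEK293 cells, with 200 nM NKH477 raising cAMP and 0.1 mM Ro20-1724 blocking its breakdown.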

Measured: Potency

Beta-2 adrenergic receptor (Homo sapiens), sequence (P07550 whole entry, looked up): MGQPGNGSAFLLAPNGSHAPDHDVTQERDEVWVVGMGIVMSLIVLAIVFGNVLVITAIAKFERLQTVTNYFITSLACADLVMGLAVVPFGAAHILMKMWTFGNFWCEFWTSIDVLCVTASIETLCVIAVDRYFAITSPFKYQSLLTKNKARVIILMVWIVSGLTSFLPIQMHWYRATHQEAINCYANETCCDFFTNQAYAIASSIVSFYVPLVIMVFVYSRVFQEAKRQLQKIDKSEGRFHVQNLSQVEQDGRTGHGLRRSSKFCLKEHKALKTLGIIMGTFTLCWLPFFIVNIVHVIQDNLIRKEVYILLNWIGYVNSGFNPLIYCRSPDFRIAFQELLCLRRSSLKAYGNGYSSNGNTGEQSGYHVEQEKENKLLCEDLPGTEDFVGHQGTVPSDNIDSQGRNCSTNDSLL
KiSS-1 receptor (Homo sapiens), sequence (Q969F8 whole entry, looked up): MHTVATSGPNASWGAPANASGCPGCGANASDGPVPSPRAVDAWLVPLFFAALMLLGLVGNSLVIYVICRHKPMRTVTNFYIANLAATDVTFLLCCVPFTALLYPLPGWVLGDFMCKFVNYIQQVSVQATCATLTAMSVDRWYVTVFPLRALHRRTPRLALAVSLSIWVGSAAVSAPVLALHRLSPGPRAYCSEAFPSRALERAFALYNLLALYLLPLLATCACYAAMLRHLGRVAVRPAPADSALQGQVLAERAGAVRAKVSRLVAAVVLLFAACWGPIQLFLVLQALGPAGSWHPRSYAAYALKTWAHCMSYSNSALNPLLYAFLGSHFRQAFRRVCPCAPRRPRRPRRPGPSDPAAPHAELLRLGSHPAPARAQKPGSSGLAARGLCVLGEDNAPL
D(2) dopamine receptor (Homo sapiens), sequence (P14416 whole entry, looked up): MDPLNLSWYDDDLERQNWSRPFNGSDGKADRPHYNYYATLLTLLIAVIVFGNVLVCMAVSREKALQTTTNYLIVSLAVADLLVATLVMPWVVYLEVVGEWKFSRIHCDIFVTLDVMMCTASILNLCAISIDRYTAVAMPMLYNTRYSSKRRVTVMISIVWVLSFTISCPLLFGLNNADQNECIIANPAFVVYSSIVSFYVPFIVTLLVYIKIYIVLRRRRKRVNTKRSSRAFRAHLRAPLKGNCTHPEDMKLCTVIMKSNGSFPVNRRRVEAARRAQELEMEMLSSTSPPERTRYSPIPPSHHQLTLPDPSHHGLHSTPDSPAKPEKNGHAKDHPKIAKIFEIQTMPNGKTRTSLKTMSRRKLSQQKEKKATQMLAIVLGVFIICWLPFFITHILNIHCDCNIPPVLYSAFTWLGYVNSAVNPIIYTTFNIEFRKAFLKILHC
Muscarinic acetylcholine receptor M1 (Homo sapiens), sequence (P11229 whole entry, looked up): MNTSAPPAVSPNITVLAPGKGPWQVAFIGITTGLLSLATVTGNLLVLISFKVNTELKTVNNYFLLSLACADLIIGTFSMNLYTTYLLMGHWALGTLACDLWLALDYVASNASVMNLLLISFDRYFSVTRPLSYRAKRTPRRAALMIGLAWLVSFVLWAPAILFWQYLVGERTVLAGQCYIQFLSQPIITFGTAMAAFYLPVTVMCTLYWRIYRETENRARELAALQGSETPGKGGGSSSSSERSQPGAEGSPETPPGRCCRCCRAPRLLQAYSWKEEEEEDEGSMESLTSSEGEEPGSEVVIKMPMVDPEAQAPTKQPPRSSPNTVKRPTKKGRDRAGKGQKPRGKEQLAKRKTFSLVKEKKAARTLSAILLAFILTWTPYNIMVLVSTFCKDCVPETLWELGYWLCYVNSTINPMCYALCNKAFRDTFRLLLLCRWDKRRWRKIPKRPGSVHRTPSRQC
Gonadotropin-releasing hormone receptor (Homo sapiens), sequence (P30968 whole entry, looked up): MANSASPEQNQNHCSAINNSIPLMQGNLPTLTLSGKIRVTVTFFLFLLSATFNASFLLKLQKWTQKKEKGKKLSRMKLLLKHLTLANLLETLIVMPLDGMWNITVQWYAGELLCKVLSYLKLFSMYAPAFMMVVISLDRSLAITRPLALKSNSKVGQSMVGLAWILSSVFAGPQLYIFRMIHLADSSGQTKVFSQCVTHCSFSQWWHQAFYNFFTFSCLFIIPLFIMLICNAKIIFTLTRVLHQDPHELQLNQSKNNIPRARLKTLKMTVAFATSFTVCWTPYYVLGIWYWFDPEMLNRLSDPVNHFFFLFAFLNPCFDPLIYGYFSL
5-hydroxytryptamine receptor 2A (Homo sapiens), sequence (P28223 whole entry, looked up): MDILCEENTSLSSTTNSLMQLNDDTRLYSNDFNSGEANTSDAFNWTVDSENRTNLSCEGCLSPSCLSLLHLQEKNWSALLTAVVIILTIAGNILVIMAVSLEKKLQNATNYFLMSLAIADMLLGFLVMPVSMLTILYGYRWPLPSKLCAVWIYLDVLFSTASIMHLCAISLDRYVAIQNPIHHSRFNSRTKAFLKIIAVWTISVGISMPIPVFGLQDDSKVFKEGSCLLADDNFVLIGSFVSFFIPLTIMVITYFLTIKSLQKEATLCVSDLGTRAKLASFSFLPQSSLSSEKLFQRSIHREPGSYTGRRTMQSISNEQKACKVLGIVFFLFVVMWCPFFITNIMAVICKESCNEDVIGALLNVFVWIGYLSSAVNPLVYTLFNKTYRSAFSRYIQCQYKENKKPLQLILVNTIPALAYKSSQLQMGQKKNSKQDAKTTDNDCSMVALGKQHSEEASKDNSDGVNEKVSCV

CCCCCCCCCCCCCCCCN
inactive: [1] | [2] | [3] | [4] | [5] | [6] | [7] | [8] | [9] | [10] | [11] | [12] | [13] | [14]

CN1CCN(C)CC1
inactive: [1] | [15] | [16] | [17] | [3] | [4] | [5] | [6] | [7] | [8] | [18] | [19] | [9] | [10] | [11] | [12] | [13] | [14] | [20]

COc1cc(/C=C/C(=O)CC(=O)/C=C/c2ccc(O)c(OC)c2)ccc1O
active: [1] 48.9 µM | [2] 15.4 µM | [5] 16.3 µM | [7] 46.1 µM | [19] 22 µM
inactive: [18] | [9] | [13] | [14]

CC(C)(C)c1ccc(C(=O)O)cc1
inactive: [1] | [15] | [16] | [17] | [3] | [4] | [5] | [6] | [7] | [8] | [18] | [19] | [9] | [10] | [11] | [12] | [14] | [20]

NC(=O)CCCCC1CCSS1 (stereo unspecified)
inactive: [1] | [15] | [16] | [17] | [3] | [4] | [5] | [6] | [7] | [8] | [18] | [19] | [9] | [10] | [11] | [12] | [13] | [14] | [20]

CN1CCCN=C1/C=C/c1cccs1
inactive: [1] | [15] | [16] | [17] | [3] | [4] | [5] | [6] | [7] | [8] | [18] | [19] | [9] | [10] | [11] | [12] | [14] | [20]

CCCCCCCCS(=O)(=O)O
inactive: [1] | [2] | [17] | [5] | [6] | [7] | [18] | [19] | [9] | [10] | [11] | [12] | [13] | [14]

CC(C)(c1ccc(Oc2ccc(N)cc2)cc1)c1ccc(Oc2ccc(N)cc2)cc1
inactive: [15] | [16] | [17] | [3] | [4] | [5] | [6] | [7] | [8] | [18] | [19] | [9] | [10] | [11] | [12] | [13] | [14] | [20]
active: [1] 38.6 µM

C[C@]12C(=O)OC(=O)[C@H]1[C@H]1C=C[C@@H]2C1
inactive: [1] | [15] | [16] | [17] | [3] | [4] | [5] | [6] | [7] | [8] | [18] | [19] | [9] | [10] | [11] | [12] | [13] | [14] | [20]

Cc1ccc2ccc(Cl)cc2n1
inactive: [1] | [15] | [16] | [17] | [3] | [4] | [5] | [6] | [7] | [8] | [18] | [19] | [9] | [10] | [11] | [12] | [13] | [20]

O=C(c1ccccc1)C1CCCCC1
inactive: [1] | [15] | [16] | [17] | [3] | [4] | [5] | [6] | [7] | [8] | [18] | [19] | [9] | [10] | [11] | [12] | [13] | [14] | [20]

CC(C)(c1ccccc1)c1ccccc1
active: [9] 1.1 µM
inactive: [1] | [15] | [16] | [17] | [3] | [4] | [5] | [6] | [7] | [8] | [18] | [19] | [10] | [11] | [12] | [13] | [14]

Sc1nc(S)nc(S)n1
inactive: [1] | [15] | [16] | [17] | [3] | [4] | [5] | [6] | [7] | [8] | [18] | [19] | [9] | [10] | [11] | [12] | [13] | [14] | [20]

CC(C)=CCCC(C)CCOC=O (stereo unspecified)
inactive: [1] | [15] | [16] | [17] | [3] | [4] | [5] | [6] | [7] | [8] | [18] | [19] | [9] | [10] | [11] | [12] | [13] | [14] | [20]

Cc1c(C(=O)O)cccc1[N+](=O)[O-]
inactive: [1] | [15] | [16] | [17] | [3] | [4] | [6] | [7] | [8] | [18] | [19] | [9] | [10] | [11] | [12] | [13] | [14] | [20]
active: [5] 23.3 µM
